SMILES strings stand for the structures. Inconclusive results are not listed. The source made the active and inactive calls. Calls follow the shape of the dose curve; as a rule, active = well fitted inhibition curve with a large enough effect; inconclusive = small, poorly fitted or top-dose-only effect; inactive = no such curve, though single readings can be large or run the other way.

We go through 40 compounds from PubChem BioAssay (NCATS).
Potency is read from the fitted curve at half-maximal effect.

Chain of Cytochrome P450 3A4 (Homo sapiens) (P08684 whole entry, looked up): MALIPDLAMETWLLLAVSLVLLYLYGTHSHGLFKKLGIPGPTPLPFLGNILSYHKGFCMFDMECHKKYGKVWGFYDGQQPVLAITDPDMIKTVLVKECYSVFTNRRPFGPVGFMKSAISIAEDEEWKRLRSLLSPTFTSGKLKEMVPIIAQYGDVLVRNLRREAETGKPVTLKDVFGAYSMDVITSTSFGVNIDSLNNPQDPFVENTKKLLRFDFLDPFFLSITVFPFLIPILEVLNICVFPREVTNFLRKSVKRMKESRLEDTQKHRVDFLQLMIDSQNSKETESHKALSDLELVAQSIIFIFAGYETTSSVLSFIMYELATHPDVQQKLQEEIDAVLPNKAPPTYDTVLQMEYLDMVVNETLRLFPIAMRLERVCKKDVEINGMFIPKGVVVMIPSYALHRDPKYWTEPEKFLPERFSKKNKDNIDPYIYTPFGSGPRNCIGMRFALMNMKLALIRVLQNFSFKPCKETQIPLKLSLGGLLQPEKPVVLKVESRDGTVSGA

This test has as its target Cytochrome P450 3A4 (Homo sapiens) (UniProt P08684). Kind of test: qHTS Assay for Inhibitors and Substrates of Cytochrome P450 3A4 (AID 884). Also: nearly all actives have a fitted effect of over 50% in size. As to conditions: recombinant CYP3A4, Luciferin-PPXE luminescence; series mostly up to 57.1 µM. How it is done: NIH Molecular Libraries Screening Centers Network [MLSCN]
NIH Chemical Genomics Center [NCGC]
The P450 gene superfamily is involved in the metabolism and clearance of xenobiotics. This assay used human CYP3A4 to measure the dealkylation of luciferin-6' phenylpiperazinylyl (Luciferin-PPXE; […]) to luciferin. The luciferin is then measured by luminescence after the addition of a luciferase detection reagent. Luciferin-PPXE concentration in the assay was equal to its KM for CYP3A4. Inhibitors and some substrates limit the production of luciferin, and decrease measured luminescence.
NCGC Assay Protocol Summary:
Two uL of enzyme and substrate mix (final concentrations: 20nM CYP3A4, 25uM Luciferin-PPXE, 200mM KPO4) were dispensed into a white, solid bottom 1536-well microtiter plate. 23nL of compound was transferred by a pin tool. The plate was incubated at RT for 10 min. Two uL of an NADPH regeneration solution (Promega supplied reagent) was dispensed and the reaction was allowed to continue for 60 min at RT. Then the reaction was stopped by reconstituted luciferin detection buffer. After another 20 min of incubation the plate was read on the ViewLux (Perkin Elmer) at 60 sec exposure and 2x2 binning. This protocol was carried out with Promega-Glo reagents and further information can be found at http://www.promega.com/tbs/tb325/tb325.pdf. Data were normalized to the to AC100 inhibition (57 uM ketoconazole).
Keywords: P450, CYP3A4, Luciferase, MLSMR, MLSCN, NIH Roadmap, qHTS, NCGC
Background: Quantitative high-throughput screening tests each substance at several concentrations.
Consider `FC(F)(F)c1ccccc1-c1cncnc1NCCN1CCOCC1`, for which the Potency is 0.794 µM (active).

For the compound `COc1ccccc1CNc1cc(-c2cccc(NS(C)(=O)=O)c2)ncn1`, the Potency was 5.01 µM (active). Turning to `COc1ccccc1CCn1c(=O)c(-c2ccc(Cl)cc2)nc2cncnc21`, the Potency was 3.98 µM (active). In the case of `Cc1cnc(CNc2ncncc2-c2ccccc2CN(C)C)cn1`, the Potency was 3.16 µM (active).

For `CC(=O)NCCNc1ncnc2ccc(-c3ccc4c(c3)OCO4)cc12`, the Potency was 5.01 µM (active).

On to `O=C(c1cccc(F)c1)N1CCC[C@@]2(CCN(c3ccccc3)C2)C1`, for which the Potency was 6.31 µM (active). For `COc1cccc(Cn2c(=O)c(-c3cccs3)nc3cnc(OC)nc32)c1`, the Potency is 3.98 µM (active). Consider `C=C[C@](C)(O)CCC=C(C)C`, for which the Potency result was “inactive”.

`O=c1c(-c2cccs2)nc2cnc(N3CCNCC3)nc2n1Cc1cccs1`: the Potency is 2.51 µM (active). The value for `Cc1ccccc1-c1ccc2ncnc(NCc3cccs3)c2c1` was 3.98 µM (active); that for `CN1CCN(c2ncc3nc(-c4cccc(C#N)c4)c(=O)n(C[C@H]4CCCO4)c3n2)CC1` was “inactive”; that for `COc1ccc(C(=O)N2CCC[C@@]3(CCN(C(=O)Nc4cccc(C#N)c4)C3)C2)cc1` was 7.94 µM (active). Consider `N#Cc1cccc(-c2cncnc2NCc2ccccc2)c1`, for which the Potency is 1.26 µM (active). Take `Cc1cnc(CNc2nc(-c3ccc(N(C)C)cc3)nc3ccccc23)cn1`: the Potency is 5.01 µM (active). On to `COC(=O)N1CCC2(CC1)CCN(c1ncccn1)CC2`, for which the Potency result is “inactive”. On to `COc1ccc(NC(=O)N2CCC3(CC2)CCN(C(=O)c2cccn2C)CC3)cc1`, for which the Potency entry was “inactive”. For `c1cc(NC2CC2)nc(-c2ccoc2)n1`, the Potency is 5.01 µM (active). The value for `Cc1noc(C)c1-c1cncnc1NC1CC1` was 7.94 µM (active). Turning to `CC(C)(S)[C@H](N)C(=O)O`, the Potency result was “inactive”. In the case of `COc1ccc(CNc2ncncc2-c2ccccc2C)c(OC)c1`, the Potency is 0.398 µM (active). The value for `CN(C)c1ccc(-c2nc(NCCc3cnc[nH]3)c3ccccc3n2)cc1` was 2.51 µM (active).

Regarding `FC(F)(F)c1ccccc1-c1cncnc1Nc1ccccc1`, the Potency was 0.501 µM (active). For `CN(C)c1ncc2nc(-c3ccc(Cl)cc3)c(=O)n(Cc3ccc(F)cc3)c2n1` the value was “inactive”; for `Cc1cnc(CNc2nc(-c3ccccc3C(F)(F)F)nc3ccccc23)cn1`, 5.01 µM (active).

Regarding `COc1cccc(-c2nc(NCc3cnc(C)cn3)c3ccccc3n2)c1`, the Potency was 2.51 µM (active).

Turning to `Cn1c(=O)c(-c2ccccc2)nc2cnc(Oc3ccccc3)nc21`, the Potency result was “inactive”. `c1cncc(-c2nc(NCCN3CCOCC3)c3ccccc3n2)c1`: the Potency is 7.94 µM (active).

As to `COc1ccc2[nH]cc(CCNc3nc(-c4cccnc4)nc4ccccc34)c2c1`, the Potency was 1.58 µM (active). With `N#Cc1cccc(-c2cncnc2NCc2cccnc2)c1`, the Potency is 1.26 µM (active).

In the case of `O=C1C=CC2=C3c4cc(O)c(O)cc4CC3(O)COC2=C1O` (stereo not given), the Potency is 31.6 µM (active).

Take `COc1ccccc1CCn1c(=O)c(CCc2ccccc2)nc2cncnc21`: the Potency was 3.16 µM (active).

As to `Cc1ccccc1-c1ccc2ncnc(NCc3cccnc3)c2c1`, the Potency was 1.58 µM (active). In the case of `COc1ccc(CNc2nc(-c3c(C)noc3C)nc3ccccc23)c(OC)c1`, the Potency is 2.51 µM (active). Turning to `COCCn1c(=O)c(-c2cn(C)c3ccccc23)nc2cnc(Oc3ccc(OC)cc3)nc21`, the Potency was 3.98 µM (active).

Regarding `N#Cc1cccc(NC(=O)N2CCC3(CC2)CCN(C(=O)c2cccc(F)c2)CC3)c1`, the Potency result was “inactive”. In the case of `Cc1cnc(CNc2ncnc3ccc(-c4ccc5c(c4)OCO5)cc23)cn1`, the Potency was 2.51 µM (active). Take `FC(F)(F)c1ccccc1-c1cncnc1NCc1cccnc1`: the Potency is 0.631 µM (active). As for `N#Cc1cccc(NC(=O)N2CC3(CCN(C(=O)c4cccc(F)c4)CC3)C2)c1`, the Potency result is “inactive”.

`Cc1cccc(CNc2cc(-c3cccc(NS(C)(=O)=O)c3)ncn2)c1`: the Potency is 2 µM (active). For `N#Cc1cccc(NC(=O)N2CC3(CCN(C(=O)c4cnccn4)CC3)C2)c1` the value was “inactive”.
